Reference: PubChem BioAssay (NCATS)
Records with an inconclusive call do not appear. A call without a number means that no potency is given here. The source made the active and inactive calls. Calls come from the whole dose curve; as a rule, active = well fitted curve in the direction sought with a large enough effect; inconclusive = small, poorly fitted or top-dose-only effect, or another doubt; inactive = no such curve, though single readings can be large; an effect the other way counts as inactive or inconclusive. Residues, ends and D or L forms follow the SMILES beside them. *: point of attachment. Cbz = O=C(OCc1ccccc1)*

How the values were obtained:
[1] = target: Guanine nucleotide-binding protein G(i) subunit alpha-1 (Homo sapiens) (UniProt P63096); assay: qHTS Assay for Inhibitors of RGS12 GoLoco Motif Activity (Green Fluorophore) (AID 879); conditions: Galphai1/FITC-RGS12 GoLoco peptide, fluorescence polarization; series mostly up to 57.1 µM;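 note: negative values mean loss of peptide binding seen as reduced polarization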
In short: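 Fluorescence polarization assay: 50 nM Gαi1 with 10 nM FITC-labeled RGS12 GoLoco peptide in 10 mM Tris pH 7.5, 150 mM NaCl, 0.1 mM GDP, 0.05% NP40, 10 min at room temperature with compound.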

[2] = target: Cytochrome P450 3A4 (Homo sapiens) (UniProt P08684); assay: qHTS Assay for Activators of Cytochrome P450 3A4 (AID 885); conditions: recombinant CYP3A4, Luciferin-PPXE luminescence, 60 min; series mostly up to 57.1 µM; note: nearly all actives have a fitted effect of over 65% in size
In short: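 Signal was normalized against complete inhibition by 57 uM ketoconazole. The reaction used 20nM CYP3A4 with 25uM Luciferin-PPXE, 10-min compound preincubation and a 60-min NADPH-supported step at RT.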

[3] = target: Cytochrome P450 3A4 (Homo sapiens) (UniProt P08684); assay: qHTS Assay for Inhibitors and Substrates of Cytochrome P450 3A4 (AID 884); conditions: recombinant CYP3A4, Luciferin-PPXE luminescence; series mostly up to 57.1 µM; note: nearly all actives have a fitted effect of over 50% in size; note: potency is the fitted concentration of half-maximal effect
In short: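 20 nM human CYP3A4 with 25 uM Luciferin-PPXE (at KM) in 200 mM KPO4, preincubated 10 min with compound; NADPH regeneration started a 60 min RT reaction. Luciferin detected by luminescence, normalized to 57 uM ketoconazole as full inhibition.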

[4] = target: Cytochrome P450 2D6 (Homo sapiens) (UniProt P10635); assay: qHTS Assay for Inhibitors and Substrates of Cytochrome P450 2D6 (AID 891); conditions: recombinant CYP2D6, luciferin-ME EGE luminescence; series mostly up to 57.1 µM;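 note: luciferin methyl ether substrate demethylated by CYP2D6 with NADPH regeneration; nearly all actives have a fitted effect of over 60% in size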
In short: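 Human CYP2D6 (5 nM) with 30 uM Luciferin-ME EGE (at Km) in 100 mM KPO4, compound preincubated 10 min, then NADPH regeneration system for 60 min at room temperature. Luciferin read by luminescence; normalized to 1.43 uM quinidine.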

Chain of Cytochrome P450 3A4 (Homo sapiens) (P08684 whole entry, looked up): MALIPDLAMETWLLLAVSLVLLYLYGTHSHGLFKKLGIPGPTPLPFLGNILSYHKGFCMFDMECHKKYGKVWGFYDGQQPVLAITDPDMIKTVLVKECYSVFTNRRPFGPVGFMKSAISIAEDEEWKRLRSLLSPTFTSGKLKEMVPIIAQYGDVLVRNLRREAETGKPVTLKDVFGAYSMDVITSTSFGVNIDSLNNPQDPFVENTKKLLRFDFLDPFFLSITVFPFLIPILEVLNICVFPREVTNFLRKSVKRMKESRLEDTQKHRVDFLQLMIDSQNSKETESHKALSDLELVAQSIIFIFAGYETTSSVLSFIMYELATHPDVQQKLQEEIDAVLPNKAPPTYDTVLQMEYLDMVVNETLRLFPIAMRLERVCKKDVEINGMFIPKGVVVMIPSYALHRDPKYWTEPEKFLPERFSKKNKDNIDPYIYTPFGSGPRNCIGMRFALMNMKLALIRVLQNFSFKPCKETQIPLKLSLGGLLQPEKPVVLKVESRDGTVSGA
Chain of Guanine nucleotide-binding protein G(i) subunit alpha-1 (Homo sapiens) (P63096 whole entry, looked up): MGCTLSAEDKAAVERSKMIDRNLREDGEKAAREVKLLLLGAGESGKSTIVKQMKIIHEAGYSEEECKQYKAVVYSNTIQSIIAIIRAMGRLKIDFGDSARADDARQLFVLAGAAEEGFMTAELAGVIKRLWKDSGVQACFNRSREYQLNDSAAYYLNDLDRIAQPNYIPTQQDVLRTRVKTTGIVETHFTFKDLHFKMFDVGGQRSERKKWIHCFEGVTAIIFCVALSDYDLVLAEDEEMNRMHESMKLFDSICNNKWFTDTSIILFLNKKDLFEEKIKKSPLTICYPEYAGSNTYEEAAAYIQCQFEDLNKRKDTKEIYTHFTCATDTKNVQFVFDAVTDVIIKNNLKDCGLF
Chain of Cytochrome P450 2D6 (Homo sapiens) (P10635 whole entry, looked up): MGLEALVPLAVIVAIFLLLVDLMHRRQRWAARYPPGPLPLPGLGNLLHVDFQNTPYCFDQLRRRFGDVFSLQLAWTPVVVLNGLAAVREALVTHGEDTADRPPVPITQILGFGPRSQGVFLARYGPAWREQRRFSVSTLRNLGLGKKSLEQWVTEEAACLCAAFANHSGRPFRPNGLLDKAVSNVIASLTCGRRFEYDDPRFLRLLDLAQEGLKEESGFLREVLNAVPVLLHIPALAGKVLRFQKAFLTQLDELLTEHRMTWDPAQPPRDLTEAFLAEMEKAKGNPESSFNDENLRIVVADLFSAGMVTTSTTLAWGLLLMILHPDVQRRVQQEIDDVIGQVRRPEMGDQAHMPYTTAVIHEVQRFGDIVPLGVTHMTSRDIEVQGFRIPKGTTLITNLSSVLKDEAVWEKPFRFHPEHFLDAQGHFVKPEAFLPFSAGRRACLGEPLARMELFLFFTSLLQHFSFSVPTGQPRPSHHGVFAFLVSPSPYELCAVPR

O=[N+]([O-])c1cccc2c(Br)[nH]nc12
Potency [1]: inactive | Potency [2]: inactive

CNc1cc(NS(=O)(=O)c2ccc(N)cc2)nc(NC)n1
Potency [1]: inactive | Potency [3]: 0.794 µM (active) | Potency [2]: inactive

CC(C)(C)c1ccc(/C=C/C(=O)Nc2ccc3c(c2)OCCO3)cc1
Potency [3]: inactive

Clc1nccc2c1ccc1ccccc12
Potency [1]: inactive | Potency [2]: inactive

Cn1cc(C(=O)OCC2CCN(CCNS(C)(=O)=O)CC2)c2ccccc21
Potency [1]: inactive | Potency [4]: inactive

CC(C)[C@H](NC(=O)OCc1ccccc1)C(=O)N[C@H](C=O)Cc1ccccc1 (Cbz-Val-Phe-aldehyde)
Potency [1]: inactive | Potency [3]: 6.31 µM (active) | Potency [2]: inactive

CN1C2CCC1CC(OC(c1ccccc1)c1ccccc1)C2 (centres undefined)
Potency [3]: inactive

C[C@H](O)C(=O)C1=Nc2c(nc(N)[nH]c2=O)NC1
Potency [2]: inactive

CN(C)CCC(c1ccc(Br)cc1)c1ccccn1 (centres undefined)
Potency [3]: inactive

c1ccc(C(NCCNC(c2ccccc2)c2ccccc2)c2ccccc2)cc1
Potency [3]: inactive

O=C(O)c1ccccc1Nc1ccccc1
Potency [1]: inactive | Potency [2]: inactive
